Measured values as given in PubChem BioAssay.

Tested on: Lefty1
Experiment: Lefty1 protein binding to printed compounds – biochemical, small-molecule microarray, 635/667 nm fluorescence, primary screen (AID 1139)
Settings: fluorescence 635/667, higher = more signal

SMILES | composite z-score
COCC(=C=CC[C@@H](O)c1ccc(CO)o1)CCO | 1.24
CC(C)N1C(=O)c2ccccc2[C@@H](C(=O)NCCCN(C)C)[C@@H]1c1ccc(CO)cc1 | -1.12
C=C[C@@H](COC(C)=O)N(Cc1ccc([N+](=O)[O-])cc1)S(=O)(=O)c1ccc(Br)cc1 | 0.321
CC(C)C(=C=CC[C@@H](O)c1ccccc1OCCO)C[C@@H](O)c1ccccn1 | 0.811
C=CCNC(=O)[C@@H]1[C@H]2C(=O)O[C@H](c3ccccc3)[C@H](c3ccccc3)N2[C@H](c2ccc(O)cc2)[C@@]12C(=O)N(C(=O)OCCOC)c1ccccc12 | 0.522
CC(C)(C)OC(=O)CC[C@@]1(C(=O)NCCN2CCOCC2)N=C(c2ccc(OCCCO)cc2)O[C@@H]1c1ccccc1 | 0.499
N#Cc1ccc(NN2C(C(O)C3CCCCC3)C=CC3C(=O)N(c4ccccc4)C(=O)C32)cc1 (stereo unspecified) | 0.058
C=CCN1C(=O)[C@]2(O[C@H](CCO)[C@@H]([Si](C)(C)c3ccc(OC)cc3)[C@@H]2C)c2cc(NC(=O)[C@H](C)O)ccc21 | 0.673
O=C1O[C@H](c2ccccc2)[C@H](c2ccccc2)N2[C@H]1[C@@H](C(=O)N1CCN(c3ncccn3)CC1)[C@]1(C(=O)Nc3ccccc31)[C@H]2c1ccc(OCCO)cc1 | 1.12
O=C1OCCC/C=C\[C@H]2OC34C=CCN(Cn5nnc6ccccc65)C(=O)[C@H]3N(CCCCCO)C(=O)[C@@H]4C12 (stereo partly specified) | -0.204
COc1cc2c(cc1OC)CN(C(=O)[C@@H]1[C@H]3C(=O)O[C@H](c4ccccc4)[C@H](c4ccccc4)N3[C@H](c3ccccc3OCCO)[C@@]13C(=O)Nc1ccc(C#CCNC(N)=O)cc13)CC2 | 0.768
COC(=O)[C@@]1(Cc2ccccc2)[C@H]2c3cc(C(=O)N4CCCC4)n(C)c3C[C@H]2CN1C(=O)c1ccccc1 | -0.0781
O=C1O[C@H](c2ccccc2)[C@H](c2ccccc2)N2[C@H]1[C@@H](C(=O)Nc1nc3ccccc3s1)[C@]1(C(=O)Nc3ccccc31)[C@H]2c1ccc(O)cc1 | 1.08
CCN(CC)c1ccc(N2CC=CC34O[C@@H]5C=CCCOC(=O)C5[C@H]3C(=O)N(CCCCCO)[C@@H]4C2=O)cc1 (stereo partly specified) | -0.0412
COCCOC(=O)N1C(=O)[C@@]2(c3cc(C#CCC(C(=O)OC)C(=O)OC)ccc31)[C@H](c1ccc(O)cc1)N1[C@H](c3ccccc3)[C@H](c3ccccc3)OC(=O)[C@H]1[C@@H]2C(N)=O | 0.366
NC(=O)NCC#Cc1ccc2c(c1)[C@]1(C(=O)N2)[C@H](C(=O)N2CCCCCCC2)[C@H]2C(=O)O[C@H](c3ccccc3)[C@H](c3ccccc3)N2[C@@H]1c1ccc(OCCO)cc1 | 1.25
CC(C)N1CC=CC23O[C@@H]4C=CCOC(=O)[C@@H]4[C@H]2C(=O)N(CCO)[C@@H]3C1=O (stereo partly specified) | 0.103
COc1ccc(CCNC(=O)[C@@]2(c3ccc([N+](=O)[O-])cc3)CC(=O)N(CC34CC5CC(CC(C5)C3)C4)[C@@H]2c2ccc(CO)cc2)cc1 | 0.981
COCCOC(=O)N1C(=O)[C@@]2(c3ccccc31)[C@H](C(=O)NC[C@H](O)c1ccccc1)[C@H]1C(=O)O[C@H](c3ccccc3)[C@H](c3ccccc3)N1[C@@H]2c1ccc(OCCO)cc1 | 1.58
COc1ccc(C(O)C2C=CC3C(=O)NC(=O)C3N2Nc2ccccn2)cc1OCc1ccccc1 (stereo unspecified) | -0.168
COCCOC(=O)N1C(=O)[C@@]2(c3cc(C#CC4=CCCCC4)ccc31)[C@H](C(=O)NC[C@H](O)c1ccccc1)[C@H]1C(=O)O[C@H](c3ccccc3)[C@H](c3ccccc3)N1[C@@H]2c1ccc(O)cc1 | 0.861
COc1ccc([Si](C)(C)[C@@H]2[C@@H](CCn3cc([C@H](O)c4ccccc4)nn3)O[C@]3(C(=O)N(Cc4ccc(N5C(=O)c6cccc7cccc5c67)cc4)c4ccccc43)[C@H]2C)cc1 | -0.236
[N-]=[N+]=NCc1ccccc1C[C@]1(C(=O)O)N=C(c2ccc(OCCCO)cc2)O[C@H]1c1ccccc1CN=[N+]=[N-] | -0.8
CC(C)NC(=O)[C@@H]1c2ccccc2C(=O)N(Cc2ccccc2)[C@H]1c1ccc(CO)cc1 | -1.54
COCCOC(=O)N1C(=O)[C@@]2(c3cc(C#CCNC(N)=O)ccc31)[C@H](c1ccccc1OCCO)N1[C@H](c3ccccc3)[C@H](c3ccccc3)OC(=O)[C@H]1[C@@H]2C(N)=O | 0.782
O=C1C2C=CC(C(O)c3ccc(B(O)O)cc3)N(Nc3ccccc3)C2C(=O)N1c1ccccc1 (stereo unspecified) | -0.698
